Reference: PubChem BioAssay AID2253 (Southern Research Specialized Biocontainment Screening …, 2010)
Out of some 2,200 compounds screened, about 1,300 (59%) were called active. The set was probably picked from earlier hits. A selection follows. Results with a measured potency or affinity are listed apart. A number with no mark means an inactive call. The rule behind the calls is not given here.

Assay: THP-1 cell cytotoxicity, dose response, cytotoxicity control for Salmonella PhoP regulon inhibitors, S. typhimurium screen hits (AID 2253)
Settings: THP-1 viability, CellTiter-Glo luminescence, 72 h; series mostly up to 50 µM; viability: at the top concentration

| Structure (SMILES) | viability |
| --- | --- |
| CC[C@H]1OC(=O)[C@H](C)[C@@H](O[C@H]2C[C@@](C)(OC)[C@@H](O)[C@H](C)O2)[C@H](C)[C@@H](O[C@@H]2O[C@H](C)C[C@H](N(C)C)[C@H]2O)[C@](C)(O)C[C@@H](C)[C@@H]2N[C@@H](COCCOC)O[C@H]([C@H]2C)[C@]1(C)O | 82.6% |
| CC[C@H]1OC(=O)[C@H](C)[C@@H](O[C@H]2C[C@@](C)(OC)[C@@H](O)[C@H](C)O2)[C@H](C)[C@@H](O[C@@H]2O[C@H](C)C[C@H](N(C)C)[C@H]2O)[C@](C)(O)C[C@@H](C)CN(C)[C@H](C)[C@@H](O)[C@]1(C)O | 89.2% |
| COc1ccccc1CC(=O)N1CCN(c2ccccn2)CC1 | 90.4% |
| COCC(=O)N(Cc1ccco1)c1nnc(C2CCOC2)s1 (stereo not given) | 99% |
| COc1ccc(OC)c(NC(=O)c2cc3c(Cl)nc4ccccc4c3s2)c1 | 95.3% |
| Cc1ccc2[nH]c3c(=O)n(CCc4cnc[nH]4)cnc3c2c1 | 86.3% |
| C=CCNc1nnc(Cl)c2ccccc12 | 85.3% |
| COc1ccc(C(=O)NCCC2=CCCCC2)cc1OC | 93.9% |
| O=P(Cc1cc[n+]([O-])cc1)(c1ccccc1)c1ccccc1 | 82.4% |
| NC(=S)c1cc2ccc(O)cc2oc1=O | 87.2% |
| O=C(NCc1cccs1)Nc1cccs1 | 90.7% |
| Cn1ncc(Br)c1C(=O)NCc1cccs1 | 92.8% |
| CC(C)=CCN1CCN(Cc2ccoc2)CC1CCO (stereo not given) | 94.6% |
| COc1ccc(NC(=O)CSc2nc(C)cs2)cc1OC | 93.2% |
| CSC(=NS(=O)(=O)c1ccccc1)SC | 80.6% [at 25 µM] |
| O=C(NCc1ccco1)C1CC(=O)N(CCc2ccccc2)C1 (stereo not given) | 99.7% |
| CCn1nc(C(=O)NCc2ccco2)c(Cl)c1Cl | 81.5% |
| O=C(CNc1ccccc1)Nc1ccc(F)cc1 | 87.7% |
| CCN(CC(=O)Nc1ccc(N2CCOCC2)cc1)Cc1nc2ccccc2c(=O)[nH]1 | 87.8% |
| Cc1c(C(c2cccc([N+](=O)[O-])c2O)c2c(C)n(C)n(-c3ccccc3)c2=O)c(=O)n(-c2ccccc2)n1C | 106% |
| Cc1ccc(CNC(=O)c2cccc(S(C)(=O)=O)c2)cc1 | 91.7% |
| CN(C)C(=O)c1cn(N(C)c2ncc(C(F)(F)F)cc2Cl)c(=O)c2ccccc12 | 100% |
| COc1cc(C2Nc3cccc4cccc(c34)N2)cc(OC)c1O | 94.5% |

| Structure (SMILES) | viability |
| --- | --- |
| CCOc1cc(C2Nc3cccc4cccc(c34)N2)ccc1O | 106% |
| NC(=O)c1ccccc1NC(=O)/C=C/C(=O)O | 94% |
| COc1ccc(NC(=O)c2sccc2SCC#N)cc1 | 85.5% |
| COC(=O)C1(O)CC(C(C)C)=NN1C(=O)c1ccc(Cl)cc1 (stereo not given) | 87.9% |
| CCCCn1cnc2sc(-c3ccccc3)cc2c1=O | 81.9% |
| CCn1cc(C(=O)O)c(=O)c2cc(F)c(N3CCNCC3)cc21 | 92% |
| CC(=O)Nc1ccc(C(=O)N2CCN(C(=O)c3ccco3)CC2)cc1 | 91.3% |
| COc1cc(OC)c(NC(=O)Nc2ccc(OC)c(OC)c2)cc1Cl | 90.3% |
| CCn1cc(C(=O)O)c(=O)c2cc(F)c(N3CCN(C)CC3)cc21 | 100% |
| O=C1OCC(CO)(CO)N=C1NNc1ccc(Cl)c(Cl)c1 | 89.3% |
| COC(=O)CCC(=O)Nc1ccc(Cl)c(Cl)c1 | 102% |
| Cc1ccc(NC(=O)COc2ncnc3c(Cl)cc(Cl)cc23)cc1[N+](=O)[O-] | 80.3% |
| CC(C)Cc1oc(C(=O)O)cc1CN | 97.5% |
| Cc1ccc(CNc2oc(-c3cccs3)nc2C#N)cc1 | 88.9% [at 25 µM] |
| CC1C(C#N)=C(N)OC2=C1C(=O)CCC2 (stereo not given) | 98.9% |
| CCCCN(CCCC)C(=O)c1cn(CC)c2cc(N3CCN(C)CC3)c(F)cc2c1=O | 91.2% |
| Cc1[nH][nH]c(=O)c1C(c1ccc(O)c([N+](=O)[O-])c1)c1c(C)[nH][nH]c1=O | 93.3% |
| COc1cc(CNCc2ccccn2)ccc1OCC(=O)NC(C)(C)C | 95.7% |
| O=C(CN(c1ccc(F)cc1)S(=O)(=O)c1ccc2c(c1)OCCO2)NCc1cccnc1 | 92.6% |
| COCCn1cc(C(=O)N2CCC(C)CC2)c2c3ccccc3n(C)c2c1=O | 82.2% |
| Cc1ccc(S(=O)(=O)N2CCC(C(N)=O)CC2)c(C)c1C | 87.3% |
| O=C(NCc1cccs1)[C@@H]1CSC2c3ccccc3C(=O)N21 (stereo not given in full) | 97.5% |
